From PubChem BioAssay (NCI)
The panel holds about 79,000 compounds, 15% with a hit somewhere; the sample as a whole holds those more often. Rule as the data show it: active = growth inhibition above about 70%; inactive = the rest. Where a SMILES comes first, the peptide text is derived from it. Bridges are numbered along the chain shown (N, C = ends).

Experiments:
[1] = NCI Yeast Anticancer Drug Screen. Data for the rad50 strain (AID 155);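 also: 0% = growth of vehicle-only cultures of the same strain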; conditions: S. cerevisiae rad50 strain growth inhibition; at 50.0 µM; stronger effect = higher value
How it was run: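 Yeast carrying a defined DNA repair defect were exposed to test compounds, and growth was compared with vehicle-treated controls to give percent inhibition.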

[2] = NCI Yeast Anticancer Drug Screen. Data for the mec2-1 strain (AID 157); conditions: S. cerevisiae mec2-1 strain, at 50.0 µM, stronger effect = higher value
How it was run: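 Each compound was tested on mec2-1 yeast, a strain altered in DNA damage repair or cell cycle control. Growth inhibition is reported relative to vehicle.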

[3] = NCI Yeast Anticancer Drug Screen. Data for the sgs1 mgt1 strain (AID 161);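 also: 0% = growth of cultures given vehicle only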; conditions: S. cerevisiae sgs1 mgt1 strain, at 50.0 µM, stronger effect = higher value
How it was run: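 Mutant yeast exposed to compound; growth scored against vehicle-only wells.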

[4] = NCI Yeast Anticancer Drug Screen. Data for the cln2 rad14 strain (AID 165);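 also: 0% = growth equal to vehicle treated cultures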; conditions: S. cerevisiae cln2 rad14 strain, at 50.0 µM, stronger effect = higher value
How it was run: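 Test compounds were added to cln2 rad14 yeast cultures; inhibition of growth was then determined by comparison with vehicle treatment.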

[5] = NCI Yeast Anticancer Drug Screen. Data for the bub3 strain (AID 167); conditions: S. cerevisiae bub3 mutant strain, at 50.0 µM, stronger effect = higher value
How it was run: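 Compounds were applied to a genetically altered yeast strain carrying a cell-cycle control defect. Growth inhibition was scored against vehicle-treated controls.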

[6] = NCI Yeast Anticancer Drug Screen. Data for the mlh1 rad18 strain (AID 175); conditions: S. cerevisiae mlh1 rad18 strain growth inhibition; at 50.0 µM; stronger effect = higher value
How it was run: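 Inhibition values reflect reduced growth of mutant yeast versus vehicle-treated controls following compound exposure; the mutations affect DNA damage repair.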

Measured: growth inhibition

COC(=O)C[C@@]1(C(=O)OC)[C@@H](C(=O)OC)C(C(=O)OC)=NN1C
inactive: [1] -5.35% | [2] -18.4% | [3] 0.85% | [4] -49% | [5] 18.1% | [6] -4.45%

O.O.[Cl][Pt+2][Cl].[NH-]CC1(C[NH-])CCCCC1
inactive: [1] 10.4% | [2] 5.7% | [3] 11.8% | [4] 18.5% | [5] 8.75% | [6] -30.1%

CC1CN=C(c2ccccc2)C(c2ccccc2)=N1 (stereo not given)
inactive: [1] -24.2% | [2] 1.3% | [3] -6.4% | [4] -6.15% | [5] -12.5% | [6] -22.3%

CC(C)(C)OC(=O)NN(CC(=O)OCc1ccccc1)N=O
inactive: [1] 5.35% | [2] -2.15% | [3] 2.9% | [4] -42.5% | [5] 10.2% | [6] -7.6%

O=C1c2ccccc2C(=O)N1/N=C1/SC(=Nc2ccccc2)C(=Nc2ccccc2)N1c1ccccc1
inactive: [1] 6.3% | [2] 0% | [3] 15% | [4] 26.4% | [5] 14.8% | [6] 20.1%

CN(C)c1ccc(C(=O)CCCN2CCC(O)(c3ccc(Cl)cc3)CC2)cc1
inactive: [1] 37.4% | [2] 14.8% | [3] 36.6% | [4] 6.4% | [5] 18.1% | [6] 21.9%

CN(C)CCCNC(=O)NCCCCCCNC(=O)NCCCN(C)C
inactive: [1] 13.1% | [2] -9.85% | [3] 31.7% | [4] 18.4% | [5] 32.4% | [6] 19%

CC1(C)COC(c2ccc3ccccc3c2)OC1
inactive: [1] 26% | [2] 10.7% | [3] -6.2% | [4] -21.9% | [5] 35.4% | [6] -5.8%

O=C(OC(=O)c1cccnc1)c1cccnc1
inactive: [1] -30.2% | [2] -9.5% | [3] -7.75% | [4] 11.5% | [5] -2.85% | [6] 6.65%

CCCCCCCCCCCCCCCC(=O)NOCc1cscn1
inactive: [1] -0.8% | [2] -29.1% | [3] -3.25% | [4] -22.1% | [5] -12.8% | [6] 6.1%

CCCC(=O)OCc1ccc(Cl)cc1
inactive: [1] 24.6% | [2] 12.8% | [3] 6.9% | [4] 5.15% | [5] 6.55% | [6] 3.35%

CC(C)(c1ccc(O)c(Cl)c1)c1cc(Cl)c(O)c(S(=O)(=O)O)c1
inactive: [1] 10.8% | [2] 4.8% | [3] 27.2% | [4] 22.3% | [5] 1.15% | [6] -11.2%

CC1=NN(c2nc(N)nc(CSc3cc(Cl)c(C)cc3S(N)(=O)=O)n2)C(C)(C)C1
inactive: [1] -15.5% | [2] -8.7% | [3] 12.2% | [4] -8.35% | [5] -18.1% | [6] -4.95%

CCOC1NC(=O)Oc2ccccc21 (stereo not given)
inactive: [1] 4.2% | [2] 0.5% | [3] 8.1% | [4] 7.35% | [5] 10.9% | [6] -37.4%

CC(NNC(=O)c1ccncc1)c1ccc(Cl)cc1Cl (stereo not given)
inactive: [1] -19.9% | [2] 9.15% | [3] -21.6% | [4] 22.6% | [5] 13.8% | [6] -16.1%

CN(C)CC1=C(O)c2ccccc2C(=O)C1=O
inactive: [1] -0.25% | [2] -1.2% | [3] 1.1% | [4] 13.7% | [5] 31.6% | [6] -4.2%

O=P(O)(CP(=O)(c1ccccc1)c1ccccc1)c1ccccc1
inactive: [1] 15.3% | [2] 7.25% | [3] 15.9% | [4] 16.2% | [5] 5.9% | [6] 10.9%

O=C1C=C(C2OC(CI)C(O)C2O)C(=O)N1 (stereo not given)
inactive: [1] -0.45% | [2] 23.1% | [3] 11.5% | [4] -14.4% | [5] 23.2% | [6] -2.05%

CC(=O)N1CCc2[nH]c3ccccc3c2CC1
inactive: [1] 10.9% | [2] -7.05% | [3] -4.55% | [4] 21.8% | [5] -3.1% | [6] 16.2%

COC(=O)C1C2C=CC(O2)C1C(=O)OC (stereo not given)
inactive: [1] -2.15% | [2] -1.75% | [3] -9.75% | [4] -51.6% | [5] 14.1% | [6] -7.45%

CN1C(=O)CC2(C)c3cc(O)ccc3N(C)C12 (stereo not given)
inactive: [1] 53.6% | [2] 30.1% | [3] 54.5% | [4] 64.3% | [5] 32.6% | [6] -81.7%

C=CCNC(=S)N(C)Cc1ccccc1Cl
inactive: [1] -7.2% | [2] 35.5% | [3] 34.8% | [4] -25.9% | [5] 36.4% | [6] 33.6%

COc1ccc(/C=C/C(=O)c2ccc(Br)cc2)cc1
inactive: [1] -33.4% | [2] -67.5% | [3] -34.2% | [4] 2.75% | [5] -14.4% | [6] -44.3%

CC1OC(Cc2ccccc2)OC1C (stereo not given)
inactive: [1] 12.4% | [2] 13.8% | [3] 16.7% | [4] 0.4% | [5] 12.6% | [6] 9.9%

O=C1CN(c2cccc(C(F)(F)F)c2)C(=O)CN1/N=C/c1ccc(O)c(O)c1
inactive: [1] 3.4% | [2] -0.1% | [3] -5.3% | [4] -2.3% | [5] 2.4% | [6] 27.6%

CC(CO)CCC(=O)C(C)C1CC2(C)CCC3C(CCC4CC(O)CCC43C)C2C12SCCS2 (stereo not given)
inactive: [1] 0.6% | [2] 19.5% | [3] -7.8% | [4] 17.1% | [5] 36.6% | [6] -0.25%

CCOC(=O)C(NC(=O)c1ccccc1)(Nc1ccc(S(=O)(=O)Nc2ncccn2)cc1)C(F)(F)F (stereo not given)
inactive: [1] 1.1% | [2] -17.4% | [3] -16.8% | [4] -4.55% | [5] -12.7% | [6] 16.9%

O=C(N/N=C\c1ccncc1)Nc1ccc(N=Nc2ccccc2)cc1
inactive: [1] 13.2% | [2] 6.05% | [3] 17.6% | [4] -2.6% | [5] 5.9% | [6] 19.6%

O=C(c1ccc(Cl)cc1)N(C(=S)N1CCN(c2ccccc2)CC1)c1ccccc1
inactive: [1] -11.5% | [2] -25.9% | [3] -12.1% | [4] -6.3% | [5] -13.8% | [6] -15.1%

CCOC(=O)C(=O)Cc1ccccc1[N+](=O)[O-]
inactive: [1] 26.1% | [2] 0.1% | [3] 7.75% | [4] -3.95% | [5] -3.8% | [6] 38%

Cc1ccc(C(=O)Nc2ccc(CP(=O)(O)O)cc2CP(=O)(O)O)cc1NC(=O)Nc1cc(C(=O)Nc2ccc(CP(=O)(O)O)cc2CP(=O)(O)O)ccc1C
inactive: [1] -10.8% | [2] -5.45% | [3] -12.1% | [4] -0.25% | [5] 0.4% | [6] 9.65%

CC(NNC(=S)N1CCN(c2ccccn2)CC1)c1cccc[n+]1[O-] (stereo not given)
inactive: [1] 9.6% | [2] 5.4% | [3] 3.8% | [4] -11.2% | [5] 6.55% | [6] 11.9%

O=C(CSC1=NCCN1)c1ccccc1
inactive: [1] -17.9% | [2] 6.3% | [3] -27.1% | [4] -57.9% | [5] 8.55% | [6] 11.6%

C/C=C(\C)C(=O)OCC1CC[N+](C)([O-])C1 (stereo not given)
inactive: [1] -23.8% | [2] -8% | [3] -6.7% | [4] -57.9% | [5] 5% | [6] -15.3%

O=C(COc1ccccc1)Nc1cccc(C(=O)O)c1
inactive: [1] 1.2% | [2] 13.5% | [3] 21.9% | [4] 0.9% | [5] 36.6% | [6] 32.2%

COC(=O)C1CCC(=O)NCCCCC(NC(=O)C(N)CC(=O)O)C(=O)N1 (stereo not drawn) (H-Asp-Lys-Glu-OMe; lactam 2-3; configuration not given here)
inactive: [1] 5.4% | [2] 4% | [3] 11.3% | [4] -1.9% | [5] 15.1% | [6] -27.9%

C(=C/c1ccccc1)/CNCCNC/C=C/c1ccccc1
inactive: [1] 46.1% | [2] 22.6% | [3] 40.8% | [4] 35% | [5] 35.3% | [6] 47.5%

CCCCNC(=O)CC(C)C(=O)O (stereo not given)
inactive: [1] 2.8% | [2] -1.35% | [3] -6.1% | [4] -20.8% | [5] -1.55% | [6] 6.1%

COc1ccc(OC)c2c3c([nH]c12)C(=O)Nc1nc(N)nc(N)c1C3
inactive: [1] 42.9% | [2] 19.9% | [3] 30.4% | [4] 21.8% | [5] 31.9% | [6] 40.5%

CN(C)C(=O)CCCC(=O)c1cccc([N+](=O)[O-])c1
inactive: [1] 9.55% | [2] 3.5% | [3] 3.7% | [4] 10.6% | [5] 16% | [6] -13.3%
